From PubChem
Shown are actives, neighbours in structure and some others; about 3.9% of the full set was active somewhere.
HT1080 IDH1KD tx: qHTS for induction of synthetic lethality in tumor cells producing 2HG: qHTS for the HT-1080-IDH1KD cell line; HT-1080 IDH1 knockdown viability, ATP luminescence, 48 h; Potency, µM (highest dose often 46.1 µM), for the others: top-dose activity, negative = toxicity, most hits filed as cytotoxic; 2% of 360,000 active;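 further: 0% = DMSO wells and -100% = cell-free medium wells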
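Knockdown cells (IDH1KD HT-1080) received compounds 2 h after plating at 750 cells/well and were kept 48 h at 37 °C in 5% FBS RPMI. A CellTiter-Glo luminescence read gave % activity for curve fitting.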
ATXN2 expr inh: Primary qHTS for Inhibitors of ATXN expression; HEK-293 ATXN2-luciferase reporter, luminescence, 24 h; 0.72% of 360,000 active; Potency, µM (titrated, usually from 57 µM), inactives show top-dose activity change, negative = inhibition, hits mostly inhibitors; further: on the % scale 0 is the no-effect control and ±100 the full control effect; nearly all actives have a fitted effect of over 55% in size
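qHTS (up to 57 uM final) was run with 24 h compound exposure of reporter cells at 37 °C. Each well was multiplexed: SteadyGlo luminescence measured ATXN2-luciferase expression after a fluorogenic Gly-Phe-AFC viability readout (25 uM final).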
HT1080-NT tox: qHTS for induction of synthetic lethality in tumor cells producing 2HG: qHTS for the HT-1080-NT fibrosarcoma cell line; Potency, µM (highest dose often 46.1 µM), without a hit: top-dose activity, negative = less viability, actives largely listed as cytotoxic; 1.6% of 360,000 active; HT-1080-NT fibrosarcoma viability, CellTiter-Glo ATP luminescence, 48 h; AID 686970, 2013;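 further: NT is the 2HG producing partner of a matched IDH1 knockdown line; 0% = DMSO-treated cells and -100% = media-only wells without cells; nearly all actives have a fitted effect of over 55% in size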
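Read-out is CellTiter-Glo luminescence after 10 minutes at room temperature, following 48 hours' compound treatment of HT-1080-NT cells (750 cells/well, RPMI, 5% FBS, 37 degrees C).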
S2 tox: Viability Counterscreen for Primary qHTS for Inhibitors of ATXN expression; S2 cells (HEK-293 line with an ATXN2-luciferase reporter) viability, CellTiter-Fluor protease fluorescence, 24 h; Potency, µM (top dose mostly 56.7 µM), most hits filed as cytotoxic; 0.49% of 400,000 active; AID 651635, 2014; further: nearly all actives have a fitted effect of over 40% in size
TGFb SMAD3 inh: qHTS for Inhibitors of TGF-b; HepG2 CAGA-GFP TGF-b/SMAD3 reporter, GFP fluorescence, 18 h; TGF-beta stimulated, 500 pg/mL final; Potency, µM (top dose mostly 46.1 µM), for the others: top-dose activity, negative = inhibition, actives largely listed as inhibitors; 1.2% of 410,000 active; further: on the % scale 0 is the no-effect control and ±100 the full control effect; nearly all actives have a fitted effect of over 65% in size
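Inhibition was scored as loss of TGF-beta-induced (500 pg/mL final, 18 hours, 37 degrees C) GFP in HEPG2 cells carrying a CAGA-GFP reporter, in DMEM with 1% FBS. Well GFP was summed per cell; Activity was normalised to unstimulated and stimulated DMSO wells, then concentration-response fitting.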
HepG2 tox: qHTS for Inhibitors of TGF-b: Cytotox Counterscreen | Potency, µM (series often up to 46.1 µM), for the others: top-dose activity change, negative = cytotoxicity, actives largely listed as cytotoxic | HepG2 CAGA-GFP viability, ATP luminescence, 18 h | 0.76% of 410,000 active
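CellTiter-Glo luminescence gave cytotoxicity after 18 hours at 37 degrees C. The cells were HepG2 CAGA-GFP in 1% FBS DMEM, stimulated with 500 pg/mL TGF-beta after compound addition. %Activity was normalised to no-cell wells (complete cell-killing) and DMSO (no toxicity), and curves were fitted and classified.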
* marks the source's active call; other numbers are inactive results; i = inactive; ? = inconclusive; . = no result given; ! = not confirmed by another sample; [ ] = remark or other dose. The call rests on the fitted dose curve; in most records, active means well fitted curve in the direction sought with a large enough effect; inconclusive means small, poorly fitted or top-dose-only effect, or another doubt; inactive means no such curve, though single readings can be large; an effect the other way counts as inactive or inconclusive. Potency means the concentration at half of the fitted maximal effect.

SMILES	HT1080 IDH1KD tx	ATXN2 expr inh	HT1080-NT tox	S2 tox	TGFb SMAD3 inh	HepG2 tox
NC1=N[C@@]2(c3cc(NC(=O)c4ccc(F)cn4)ccc3F)COC[C@@H]2CS1	.	31.7%	.	.	.	.
CC(C)c1ccc2c(c1)CC[C@H]1[C@](C)(CN)CCC[C@]21C	20.6µM*!	?	18.4µM*	i	?	-111.3%
COc1cc(/C=C/C(=O)N2CCCN(C(=O)/C=C/c3cc(OC)c(OC)c(OC)c3)CC2)cc(OC)c1OC	-0.6%	.	9.2%	i	2.1%	10.7%
CC(C)(C)n1ncc2c(=O)n(Cc3ccc(Cl)c(C(F)(F)F)c3)cnc21	.	.	.	.	2.1%	2.2%
O=C(N/N=C/c1ccc([N+](=O)[O-])s1)c1cccc(Br)c1	20.6µM*	-34.3%	11.6µM*	?	?	-43.0%
COc1cc(CC(=O)NCc2ccc3c(c2)OCO3)cc(OC)c1OC	8.2%	6.5%	13.4%	i	0.5%	-0.1%
CCc1ccc(N(CC)C(=O)c2ccc3c(=O)n4c(nc3c2)CCCCC4)cc1	.	.	.	.	.	-42.5%
COc1ccc(OC)c(/C=N/NC(=O)c2ccc(=O)[nH]n2)c1	-0.7%	.	-2.4%	i	-5.6%	-9.2%
Cc1ccc2c(c1)c1c(n2CC(O)Cn2ccnc2C)C(=O)CCC1 (stereo not given)	-2.7%	-12.5%	-15.9%	i	0.8%	-2.7%
COc1cc(=O)n2c(c1C(=O)NCc1ccco1)CCN(C(=O)c1ccc(C)c(C)c1)CC2	.	.	.	i	.	.
CC(=Nc1ccccc1)C1=C(O)C(CC(C)C)NC1=O (stereo not given)	11.0%	7.8%	12.5%	i	-29.9%	-16.0%
O=C1CC(c2ccc(Cl)c([N+](=O)[O-])c2)c2ccc3ccccc3c2N1 (stereo not given)	-6.8%	-17.1%	-6.6%	i	?	-22.1%
CCOc1ccc(-c2[nH]ncc2-c2ccc(OC)c(OC)c2)c(O)c1	2.24µM*	-19.6%	6.31µM*	?	-2.2%	-9.2%
COc1ccc(Cl)cc1NC(=O)Cn1nc(C(F)(F)F)c2c1CCCC2	.	-30.4%	.	?	12.6µM*	-30.5%
CCOC(=O)C(Cc1ccnc2ccccc12)=NO	-25.6%	-6.0%	14.6µM*	i	-5.7%	0.7%
COc1ccc(F)cc1-c1cc(C(=O)Nc2ccc(C)c(NS(C)(=O)=O)c2)[nH]n1	?	25.1µM*	?	3.55µM*	36.8%	-27.6%
CC(C)OCCCNC(=O)c1cc2c(-c3ccc(Cl)cc3)nn(C)c2s1	.	.	.	.	-25.2%	-18.2%
Cc1ccc(C)c(N2CCN(S(=O)(=O)c3cc(-c4cc(C)no4)ccc3C)CC2)c1	.	.	.	.	?	-10.9%
Cc1cc(C)c(NC(=O)Nc2ccccc2)c(Cl)c1	16.6%	6.9%	18.2%	i	2.4%	0.8%
CCCN1CCC(=O)N(C(CSc2ccc(Br)cc2)CC(C)C)CC1 (stereo not given)	.	.	.	.	-2.3%	-17.7%
O=C1OCCN1C(=O)[C@H]1[C@H](c2ccc(F)cc2)C(c2ccc(F)cc2)=NN1c1ccc(Br)cc1	-25.1%	-24.8%	-18.3%	i	11.2µM*	-47.9%
COc1cc(C2c3cc4c(cc3OC(NNC(N)=O)C2C)OCO4)cc(OC)c1OC (stereo not given)	?	-1.4%	1.3µM*	i	?	-28.3%
O=C(N/N=C/C(Br)=C\c1ccccc1)c1cccs1	20.6µM*	84.9%	?	i	?	-13.3%
CC12CCC(=O)C=C1CCC1C2CCC2(C)C(c3csc(N)n3)CCC12 (stereo not given)	?	?	?	?	12.6µM*	8.1%
